{"source": "PubChem BioAssay AID1851", "about": "(National Center for Advancing Translational Sciences (NCATS), 2009)", "note": "Among all 16,000 compounds or so, about 4,000 (25%) were called active. Inconclusive results (about 26%) are left out. Not all results are given here. A number with no mark means an inactive call. Calls follow the shape of the dose curve; as a rule, active = well fitted curve in the direction sought with a large enough effect; inconclusive = small, poorly fitted or top-dose-only effect, or effect the other way; inactive = no such curve, though single readings can be large or run the other way. % is scaled to controls: 0 for no effect and ±100 for the full control effect."}
{"molecular_target": "Cytochrome P450 2C9 (Homo sapiens) (UniProt P11712)", "sequence (P11712 whole entry, looked up)": "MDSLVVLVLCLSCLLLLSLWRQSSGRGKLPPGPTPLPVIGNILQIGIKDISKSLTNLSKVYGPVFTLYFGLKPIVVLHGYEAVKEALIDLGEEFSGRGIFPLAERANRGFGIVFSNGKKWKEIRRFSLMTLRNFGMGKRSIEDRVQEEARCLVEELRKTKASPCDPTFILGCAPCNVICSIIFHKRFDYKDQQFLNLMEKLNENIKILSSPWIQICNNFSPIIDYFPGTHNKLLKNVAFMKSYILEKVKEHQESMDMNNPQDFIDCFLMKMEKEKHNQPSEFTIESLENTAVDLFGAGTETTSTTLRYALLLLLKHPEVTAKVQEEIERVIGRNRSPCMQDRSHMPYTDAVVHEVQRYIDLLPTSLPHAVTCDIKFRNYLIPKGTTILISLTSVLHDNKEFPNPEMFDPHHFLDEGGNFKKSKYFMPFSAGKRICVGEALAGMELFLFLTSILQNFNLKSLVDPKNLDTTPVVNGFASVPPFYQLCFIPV", "experiment": "Cytochrome panel assay with activity outcomes", "conditions": "recombinant CYP, pro-luciferin dealkylation, luminescence, p450-cyp2c9; series mostly up to 57.1 µM"}
{"smiles": "O=C(O)c1c[nH]c2c(ccc3[nH]cc(C(=O)O)c(=O)c32)c1=O", "activity, negative = inhibition": "12.3% [at 11.4 µM]"}
{"smiles": "COc1ccc(OC)c(CNC(=O)CCNC(=O)Cn2ccc3ccccc3c2=O)c1", "AC50": "inactive"}
{"smiles": "O=C(O)CNc1ccc(C(=O)O)cc1", "activity, negative = inhibition": "3.72% [at 11.4 µM]"}
{"smiles": "O=C(Oc1ccccc1)N1CCC2(CC1)CN(c1ccccn1)C2", "AC50": "inactive"}
{"smiles": "COc1ccc(NC(=O)N2CC[C@@]3(CCCN(C(=O)c4cccc(F)c4)C3)C2)cc1", "AC50": "inactive"}
{"smiles": "O=C(Nc1cccnc1Cl)C1c2ccccc2Oc2ccccc21", "AC50": "1.12 µM (active)"}
{"smiles": "NC(=O)Cn1c(=O)n(Cc2ccco2)c(=O)c2c3c(sc21)CCCCC3", "AC50": "11.2 µM (active)"}
{"smiles": "O=C(Oc1ccccc1)N1CCC2(CC1)CCN(c1cccc(-c3ccccc3)c1)CC2", "AC50": "inactive"}
{"smiles": "Cc1ccccc1C(=O)Nc1ccc(C(=O)NNC(=O)CCCOc2ccc(Cl)cc2Cl)cc1", "AC50": "inactive"}
{"smiles": "c1ccc(CSCCc2ccncc2)cc1", "AC50": "0.316 µM (active)"}
{"smiles": "CCO/C([O-])=N/c1c[n+](N2CCOCC2)no1", "activity, negative = inhibition": "4.62% [at 25.6 µM]"}
{"smiles": "CCOC(=O)N1CCN(c2c(-c3ccccc3)c3cc(Cl)ccc3[nH]c2=O)CC1", "AC50": "1.26 µM (active)"}
{"smiles": "CCN(CC)CCC[C@H](C)Nc1c2ccc(Cl)cc2nc2ccc(OC)cc12", "AC50": "inactive"}
{"smiles": "CCCC(=O)Nc1nc2n(n1)C(c1ccccc1)CC(=O)N2", "note": "(stereo not given)", "AC50": "inactive"}
{"smiles": "C=CC[C@@H](C(=O)O)c1ccccc1", "activity, negative = inhibition": "-1.11% [at 11.4 µM]"}
{"smiles": "CN(C)C(=O)CCc1nc(-c2ccc(C(C)(C)C)cc2)no1", "AC50": "inactive"}
{"smiles": "CO[C@H]1COC(=O)[C@H]2CCCN2C(=O)C/C=C\\[C@@H](C)[C@H](OC)COC(=O)C/C=C\\[C@@H]1C", "activity, negative = inhibition": "13.8% [at 11.4 µM]"}
{"smiles": "CC(C)c1ccc(/C=N/NC(=O)CN(c2cccc(Cl)c2Cl)S(C)(=O)=O)cc1", "AC50": "8.91 µM (active)"}
{"smiles": "O=C(c1ccc2c(c1)N(Cc1ccc(F)cc1)C(=O)CS2)N1CCOCC1", "AC50": "17.8 µM (active)"}
{"smiles": "O=S(=O)(N/N=C\\C=C\\c1ccccc1)c1ccc(Br)cc1", "AC50": "0.501 µM (active)"}
{"smiles": "CCCCCCCCCCCCCCCCCCOC[C@@H](COP(=O)([O-])OCC[N+](C)(C)C)OC", "AC50": "inactive"}
{"smiles": "CNCC[C@H](Oc1ccccc1OC)c1ccccc1", "AC50": "inactive"}
{"smiles": "O=C(Nc1ccccc1)N1CCC2(CC1)CCN(C(=O)c1csnn1)CC2", "AC50": "inactive"}
{"smiles": "C[C@@H](C(=O)O)c1ccc(C[C@@H]2CCCC2=O)cc1", "AC50": "inactive"}
{"smiles": "O=C(Nc1nc(-c2ccccc2)cs1)c1cccc([N+](=O)[O-])c1", "AC50": "7.08 µM (active)"}
{"smiles": "O=C(O)CC[C@@H](NC(=O)c1ccccc1C(=O)O)C(=O)O", "AC50": "inactive"}
{"smiles": "CNC(=O)[C@@H]1O[C@@H](n2cnc3c(NCc4ccc(N)cc4)ncnc32)[C@@H](O)[C@H]1O", "AC50": "inactive"}
{"smiles": "COc1cccc(Cn2c(NCc3cccnc3)nc3c2c(=O)n(C)c(=O)n3C)c1", "AC50": "6.31 µM (active)"}
{"smiles": "N#Cc1cccc(-c2cc(-n3ccnc3)ncn2)c1", "activity, negative = inhibition": "-5.24% [at 2.29 µM]"}
{"smiles": "Cc1nc2c(ccc3nc(NC(=O)c4ccc5c(c4)OCCO5)sc32)s1", "AC50": "0.708 µM (active)"}
{"smiles": "CN1CCN2c3ncccc3Cc3ccccc3C2C1", "note": "(stereo not given)", "AC50": "0.0501 µM (active)"}
{"smiles": "Nc1nc(N)c(CCCCc2ccccc2)c(N)n1", "activity, negative = inhibition": "5.71% [at 11.4 µM]"}
{"smiles": "O=C(NC12CC3CC(CC(C3)C1)C2)N1CCN(c2nc(-c3ccccc3)cs2)CC1", "AC50": "12.6 µM (active)"}
{"smiles": "O=c1cc(CO)oc(CN2CCCC2)c1O", "AC50": "inactive"}
{"smiles": "COC(=O)[C@@H]1C[C@H]1[C@@H](NC(=O)c1cccnc1)c1ccccc1", "AC50": "inactive"}
{"smiles": "Cc1ccccc1-c1cc(-c2ccccc2O)on1", "AC50": "8.91 µM (active)"}
{"smiles": "COc1cccc(-c2cncnc2N(C)Cc2ccco2)c1", "activity, negative = inhibition": "-5.51% [at 2.29 µM]"}
{"smiles": "CCCCNc1ccc(C(=O)OCCOCCOCCOCCOCCOCCOCCOCCOCCOC)cc1", "AC50": "inactive"}
{"smiles": "O=C(O)/C(=C\\c1ccc(O)cc1)c1cccc2ccccc12", "activity, negative = inhibition": "-3.39% [at 11.4 µM]"}
{"smiles": "Cc1ccc(S(=O)(=O)N(CC(=O)NCCC2=CCCCC2)Cc2ccccc2F)cc1", "AC50": "7.08 µM (active)"}
{"smiles": "Clc1ccccc1CSc1nnc(-c2ccncc2)o1", "AC50": "0.447 µM (active)"}
{"smiles": "CO[C@@H]1COC(=O)[C@H](C)NC(=O)[C@@H](C)COC(=O)CCC[C@H]1C", "activity, negative = inhibition": "10.9% [at 11.4 µM]"}
{"smiles": "CCCCOc1ccc(C(=O)CCN2CCCCC2)cc1", "AC50": "2.51 µM (active)"}
{"smiles": "COc1ccc2c3c(ccc2c1)N[C@H](C(=O)O)CC3", "activity, negative = inhibition": "-0.255% [at 11.4 µM]"}
{"smiles": "CCOc1ccc(CCNC(=O)CCCN2C(=O)c3ccccc3C2=O)cc1OCC", "AC50": "15.8 µM (active)"}
{"smiles": "CC1=C(CC(=O)O)c2cc(F)ccc2/C1=C\\c1ccc(S(C)(=O)=O)cc1", "AC50": "inactive"}
{"smiles": "O=C(N/N=C\\c1ccc(-c2ccccc2[N+](=O)[O-])o1)C1COc2cc3ccccc3cc2O1", "note": "(stereo not given)", "AC50": "1 µM (active)"}
{"smiles": "C[C@]1(c2ccccc2)OC(C(=O)O)=CC1=O", "AC50": "inactive"}
{"smiles": "CC(C)c1cccc2cc3c(nc12)-c1cccc(=O)n1C3", "AC50": "inactive"}
{"smiles": "C[C@](N)(COP(=O)(O)O)C(=O)O", "AC50": "inactive"}
{"smiles": "N#C[C@H](c1ccccc1)N1CCCN([C@@H](C#N)c2ccccc2)C1c1ccccc1O", "note": "(stereo not given in full)", "AC50": "3.16 µM (active)"}
{"smiles": "Cc1cccc(C)c1NC(=O)c1cc2c(=O)c3ccccc3oc2nc1C(F)(F)F", "AC50": "inactive"}
{"smiles": "O=C(O)C1=CCCNC1", "AC50": "inactive"}
{"smiles": "CCCCC(=O)NC(Nc1cc(C)ccn1)(C(=O)OCC)C(F)(F)F", "note": "(stereo not given)", "AC50": "22.4 µM (active)"}
{"smiles": "O=c1[nH]c(SCc2ccccc2[N+](=O)[O-])nc2nc[nH]c12", "activity, negative = inhibition": "11.4% [at 11.4 µM]"}
{"smiles": "COCCNC(=O)COc1ccc(OCCNC[C@@H](O)COc2ccccc2)cc1", "AC50": "inactive"}
{"smiles": "c1nc(NCCc2cnc[nH]2)c2[nH]cnc2n1", "activity, negative = inhibition": "-20.1% [at 11.4 µM]"}
{"smiles": "CO[C@]1(NC(=O)[C@H](C(=O)O)c2ccc(O)cc2)C(=O)N2C(C(=O)O)=C(CSc3nnnn3C)CO[C@H]21", "AC50": "inactive"}
{"smiles": "OC[C@@H](O)CN1CCN(c2ccccc2)CC1", "AC50": "inactive"}
{"smiles": "COCCn1c(=O)c(-c2cccc(F)c2)nc2cncnc21", "AC50": "inactive"}
